{"source": "PubChem BioAssay (NCI)", "note": "Compounds without any hit were thinned out: in the full panel of roughly 83,000, 20% have a hit.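 Activity criterion: percent growth below 10, measured after cells in 96-well plates were exposed to a single compound concentration for 48 hours.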 Values without a mark were called inactive. Calls of active or inactive are those of the source."}
{"tested_on": "NCI-H322M lung", "assay": "NCI-60 one-dose screen, 48 h (100 = growth as untreated, 0 = no growth, -100 = all killed)", "conditions": "10 µM unless noted"}
{"smiles": "S=C(Sc1ccc(Cl)cc1)Sc1ccc(Cl)cc1", "growth": "106%"}
{"smiles": "O=C(O)c1ccc([N+](=O)[O-])cc1S(=O)(=O)O", "growth": "113%"}
{"smiles": "O=C(O)CC1=CCCCC1", "growth": "98.7%"}
{"smiles": "O=C1C=C[C@H](O)[C@@]2(CO)O[C@@H]12", "growth": "114%"}
{"smiles": "NC(=O)NCCO", "growth": "109%"}
{"smiles": "O=C(O)C1CCCN1C(=O)OCc1ccccc1", "note": "(configuration not stated)", "growth": "104%"}
{"smiles": "COC(=O)c1cccc([N+](=O)[O-])c1", "growth": "103%"}
{"smiles": "CCOC(=O)C(=O)CC(=O)c1ccccc1", "growth": "94.5%"}
{"smiles": "O=Cc1ccc(F)cc1", "growth": "90.6%"}
{"smiles": "CC1CC2C3CCC4=CC(=O)CCC4(C)C3CCC2(C)C1(O)C(=O)CO", "note": "(configuration not stated)", "growth": "109%"}
{"smiles": "CC(CC(CCC(=O)O)(c1ccccc1)c1ccccc1)N(C)C", "note": "(configuration not stated)", "growth": "95.9%"}
{"smiles": "Cc1ccc(S(=O)(=O)Oc2ccc3sc4c(CO)ccc(NCCN(C)C)c4c(=O)c3c2)cc1", "growth": "-98.2% [100 µM] (active)"}
{"smiles": "O=C(OCC1CCCO1)c1ccc([N+](=O)[O-])cc1", "note": "(configuration not stated)", "growth": "100%"}
{"smiles": "Nc1c(Br)cc(O)c2c1C(=O)c1ccccc1C2=O", "growth": "98.7%"}
{"smiles": "COc1ccc(Br)c2c1C(=O)CC2", "growth": "159%"}
{"smiles": "CC(=O)N(C(C)=O)c1ccc(C)cc1", "growth": "102%"}
{"smiles": "CC1(C)C2CCC1(C)C1(C2)OCCS1", "note": "(configuration not stated)", "growth": "99.6%"}
{"smiles": "O=c1n(CC2CO2)c(=O)n(CC2CO2)n1CC1CO1", "note": "(configuration not stated)", "growth": "94%"}
{"smiles": "S=C=Nc1ccc2ccccc2c1", "growth": "109%"}
{"smiles": "O=C(O)c1c[nH]c2ccccc2c1=O", "growth": "94%"}
{"smiles": "Cc1[nH]n(-c2ccccc2)c(=O)c1C=NC(=S)C(N)=S", "growth": "110%"}
{"smiles": "CC(=O)N(C)N=Nc1ccc(C)cc1", "growth": "92.3%"}
{"smiles": "COc1ccc2c(Cl)cc(NC(=O)Nc3c(C)cccc3C)nc2c1", "growth": "54%"}
{"smiles": "O=C(c1ccc(Cl)cc1)N1CCCCC1", "growth": "106%"}
{"smiles": "CC(=O)NC(O)C(Cl)Cl", "note": "(configuration not stated)", "growth": "98.4%"}
{"smiles": "CCC(/C=C\\C(C)=O)CC", "growth": "99%"}
{"smiles": "CCOC(=O)C(COS(C)(=O)=O)(COS(C)(=O)=O)C(=O)OCC", "growth": "101%"}
{"smiles": "CC(=O)NNC(=S)N/C=C/c1c(C)ccc([N+](=O)[O-])c1[N+](=O)[O-]", "growth": "111%"}
{"smiles": "CC(=O)N(CCCCCCN(C(C)=O)C(C)=O)C(C)=O", "growth": "108% [100 µM]"}
{"smiles": "CC(=O)NCNC(C)=O", "growth": "110%"}
{"smiles": "NNc1ncccn1", "growth": "105%"}
{"smiles": "Nc1cc2ccccc2c(O)c1O", "growth": "89.1%"}
{"smiles": "S=c1nc(-c2ccccn2)c(-c2ccccn2)n[nH]1", "growth": "103%"}
{"smiles": "CC(C)Sc1ncnc2nc[nH]c12", "growth": "122%"}
{"smiles": "Clc1cccc(Cl)c1C1CSc2ccccc2N=C1c1ccccc1", "note": "(configuration not stated)", "growth": "86.3%"}
{"tested_on": "HOP-62 NSCLC", "assay": "NCI-60 one-dose screen, 48 h (100 = growth as untreated, 0 = no growth, -100 = all killed)", "conditions": "10 µM unless noted"}
{"smiles": "S=C(Sc1ccc(Cl)cc1)Sc1ccc(Cl)cc1", "growth": "47.9%"}
{"smiles": "O=C(O)c1ccc([N+](=O)[O-])cc1S(=O)(=O)O", "growth": "107%"}
{"smiles": "O=C(O)CC1=CCCCC1", "growth": "98.3%"}
{"smiles": "O=C1C=C[C@H](O)[C@@]2(CO)O[C@@H]12", "growth": "126%"}
{"smiles": "NC(=O)NCCO", "growth": "102%"}
{"smiles": "O=C(O)C1CCCN1C(=O)OCc1ccccc1", "note": "(configuration not stated)", "growth": "127%"}
{"smiles": "C=CC(C)(C)n1cc(C2=C(O)C(=O)C(c3cn(C(C)(C)C=C)c4ccccc34)=C(O)C2=O)c2ccccc21", "growth": "73.1%"}
{"smiles": "COC(=O)c1cccc([N+](=O)[O-])c1", "growth": "79.4%"}
{"smiles": "CCOC(=O)C(=O)CC(=O)c1ccccc1", "growth": "94.9%"}
{"smiles": "O=Cc1ccc(F)cc1", "growth": "108%"}
{"smiles": "CC1CC2C3CCC4=CC(=O)CCC4(C)C3CCC2(C)C1(O)C(=O)CO", "note": "(configuration not stated)", "growth": "106%"}
{"smiles": "CC(CC(CCC(=O)O)(c1ccccc1)c1ccccc1)N(C)C", "note": "(configuration not stated)", "growth": "96.6%"}
{"smiles": "Cc1ccc(S(=O)(=O)Oc2ccc3sc4c(CO)ccc(NCCN(C)C)c4c(=O)c3c2)cc1", "growth": "-68.3% [100 µM] (active)"}
{"smiles": "O=C(OCC1CCCO1)c1ccc([N+](=O)[O-])cc1", "note": "(configuration not stated)", "growth": "92.6%"}
{"smiles": "Nc1c(Br)cc(O)c2c1C(=O)c1ccccc1C2=O", "growth": "117%"}
{"smiles": "COc1ccc(Br)c2c1C(=O)CC2", "growth": "116%"}
{"smiles": "CC(=O)N(C(C)=O)c1ccc(C)cc1", "growth": "105%"}
{"smiles": "CC1(C)C2CCC1(C)C1(C2)OCCS1", "note": "(configuration not stated)", "growth": "101%"}
{"smiles": "O=c1n(CC2CO2)c(=O)n(CC2CO2)n1CC1CO1", "note": "(configuration not stated)", "growth": "46%"}
{"smiles": "S=C=Nc1ccc2ccccc2c1", "growth": "98.3%"}
{"smiles": "O=C(O)c1c[nH]c2ccccc2c1=O", "growth": "94.9%"}
{"smiles": "Cc1[nH]n(-c2ccccc2)c(=O)c1C=NC(=S)C(N)=S", "growth": "104%"}
{"smiles": "CC(=O)N(C)N=Nc1ccc(C)cc1", "growth": "95.8%"}
{"smiles": "COc1ccc2c(Cl)cc(NC(=O)Nc3c(C)cccc3C)nc2c1", "growth": "6.88% (active)"}
{"smiles": "O=C(c1ccc(Cl)cc1)N1CCCCC1", "growth": "96.7%"}
{"smiles": "CC(=O)NC(O)C(Cl)Cl", "note": "(configuration not stated)", "growth": "95.6%"}
{"smiles": "CCC(/C=C\\C(C)=O)CC", "growth": "94.9%"}
{"smiles": "CCOC(=O)C(COS(C)(=O)=O)(COS(C)(=O)=O)C(=O)OCC", "growth": "98.1%"}
{"smiles": "CC(=O)NNC(=S)N/C=C/c1c(C)ccc([N+](=O)[O-])c1[N+](=O)[O-]", "growth": "103%"}
{"smiles": "CC(=O)N(CCCCCCN(C(C)=O)C(C)=O)C(C)=O", "growth": "112% [100 µM]"}
{"smiles": "CC(=O)NCNC(C)=O", "growth": "108%"}
{"smiles": "NNc1ncccn1", "growth": "101%"}
{"smiles": "CC12CCC3c4ccc(O)cc4CCC3C1CCC2=O", "note": "(configuration not stated)", "growth": "98.1%"}
{"smiles": "Nc1cc2ccccc2c(O)c1O", "growth": "76.9%"}
{"smiles": "S=c1nc(-c2ccccn2)c(-c2ccccn2)n[nH]1", "growth": "110%"}
{"smiles": "CC(C)Sc1ncnc2nc[nH]c12", "growth": "105%"}
{"smiles": "Clc1cccc(Cl)c1C1CSc2ccccc2N=C1c1ccccc1", "note": "(configuration not stated)", "growth": "84.6%"}
